# Among all 220,000 compounds or so, about 8,200 (3.7%) were called active. This is one part of a sample in which actives are shown more often than they occur.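 Rule for the calls: active = compounds that reduced the stress-induced luciferase reporter signal by more than about 70% of percent inhibition (limit read from the data); inactive = the rest.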
# Assay: blockers of ER-stress CHOP reporter expression – cell-based, unfolded protein response, luciferase reporter, primary screen (AID 2732);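 note: 0% = tunicamycin plus vehicle and 100% = wells without tunicamycin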
# Conditions: CHO-K1 CHOP-promoter luciferase, tunicamycin-induced, 15-18 h; at 10 µM; hits give high values
row,SMILES,inhibition
1,c1ccc(CSc2nnc(-c3ccco3)c(-c3ccco3)n2)cc1,-37.2% (inactive)
2,Cc1cccc(NC(=O)c2sc(-c3ccccc3)nc2-c2ccc([N+](=O)[O-])cc2)c1,31.6% (inactive)
3,Cc1cccc(-n2c(N)c(C(=O)N3CCN(C)CC3)sc2=S)c1,-3.45% (inactive)
4,O=C(N/N=C/c1cccc2cccnc12)[C@H]1C[C@@H]1c1ccccc1,52.4% (inactive)
5,NC(=O)C1=C[C@@H](c2csc3ccccc23)C[C@@H](OCc2ccc(CO)cc2)O1,36.3% (inactive)
6,O=C(Nc1ccc(Cl)cc1)/C(=C1\CCCN1)[N+](=O)[O-],-6.93% (inactive)
7,COC(=O)CSc1ncnc2c1cnn2-c1ccc(C)cc1C,-4.08% (inactive)
8,Brc1ccc2c(c1)[C@H]1OCC[C@H]1[C@@H](c1cccs1)N2,39.4% (inactive)
9,O=C(CN1CCOCC1)N/N=C/c1ccc(-c2ccc(Br)cc2)o1,32.5% (inactive)
10,CCN(CC)CCCNC(=O)CCc1ccccc1,0.68% (inactive)
11,COC(=O)c1cc(NC(=O)c2cc(C(C)(C)C)nn2Cc2cccc(C)c2)ccc1N1CCOCC1,42.8% (inactive)
12,CC(C)OP(=O)(OC(C)C)C(Nc1ccccc1)c1cccc([N+](=O)[O-])c1 (stereo unspecified),-8.06% (inactive)
13,Cc1ccc(O)c(NC(=S)NC(=O)COc2ccc(Br)cc2)c1,74.2% (active)
14,O=C(Nc1nc2ccc(S(=O)(=O)N3CCCC3)cc2s1)C1CCCO1 (stereo unspecified),9.58% (inactive)
15,Cc1cccc(-n2c(C)cc(/C=N\NC(=O)c3cccs3)c2C)c1,13.8% (inactive)
16,NS(=O)(=O)c1ccc(NC2=CC(c3ccc(F)cc3)N(c3ccc(S(N)(=O)=O)cc3)C2=O)cc1 (stereo unspecified),-15.2% (inactive)
17,Brc1ccc2ncnc(NCc3cccnc3)c2c1,50.9% (inactive)
18,Cc1ccc(C(=O)OC2CCCN(C)C2)cc1 (stereo unspecified),7.84% (inactive)
19,COc1ccccc1-n1cn[nH]c1=S,11.5% (inactive)
20,Cc1ncn2cc(-c3ccc(Cl)cc3Cl)[nH]c(=O)c12,13.6% (inactive)
21,Cn1cc(S(=O)(=O)NC(c2ccccc2)c2ccccc2)c(=O)n(C)c1=O,9.19% (inactive)

row,SMILES,inhibition
1,CC(NC(=S)NNS(=O)(=O)c1ccc(C(C)(C)C)cc1)c1ccccc1 (stereo unspecified),51.7% (inactive)
2,Oc1cccc(C2c3[nH]c4ccccc4c3CCN2Cc2cnn(-c3ccccc3)c2)c1 (stereo unspecified),106% (active)
3,CCCC(=O)Nc1ccc(Cl)c(NC(=O)c2ccc(Br)o2)c1,40.2% (inactive)
4,O=c1c(-c2ccc(Cl)cc2)[n+]([O-])c2ccccc2n1OCc1nc2ccccc2[nH]1,11.1% (inactive)
5,CCN(CC)c1ccc(/C=N/NC(=O)c2cnccn2)c(O)c1,47.2% (inactive)
6,Cc1oc(C(N)=O)cc1COc1ccc(C(N)=O)cc1,0.47% (inactive)
7,Cn1nccc1CNC(=O)c1ccnn1C,-26% (inactive)
8,CCOCc1nnc(NC(=O)CSc2ccc(C)cc2)s1,12.8% (inactive)
9,Cc1nc(-c2nnc(SCC(=O)Nc3cc(C(F)(F)F)cc(C(F)(F)F)c3)n2C)cs1,61.4% (inactive)
10,CCOC(=O)c1sc(NC(=O)COc2ncnc3ccccc23)c(C(=O)OCC)c1C,43% (inactive)
11,C=CCNC(=O)c1sc(SC)cc1-c1ccc(Cl)cc1,72.1% (active)
12,CCCCCCCC(=O)NC(Nc1ccccc1OC)C(Cl)(Cl)Cl (stereo unspecified),87.9% (active)
13,CCCCc1nc(NCc2ccccc2)c(C#N)c2c1CCCC2,54.3% (inactive)
14,Cc1noc(C)c1C(=O)OCC(=O)N1CCN(S(=O)(=O)c2ccc3ccccc3c2)CC1,4.18% (inactive)
15,CN(CC(O)COc1ccc(S(=O)(=O)N2CCOCC2)cc1Cl)C1CCCCC1 (stereo unspecified),9.37% (inactive)
16,COc1ccccc1OCCC(=O)OCC(=O)NC(=O)NC(C)(C)C,44.9% (inactive)
17,Cc1ccc2nc(NC(=O)C3CCN(S(=O)(=O)c4ccc5c(c4)oc(=O)n5C)CC3)sc2c1,80.1% (active)
18,O=C1C=C(c2ccc(Cl)cc2)C(=O)N1Nc1ccccc1,108% (active)
19,O=[N+]([O-])c1ccc(N2CCSCC2)cc1O,13.8% (inactive)
20,C/C(Cc1ccccc1)=N\NC(=O)CNC(=O)c1ccccc1Cl,-14.9% (inactive)
21,O=C(O)C#Cc1cccc2ccccc12,-1.61% (inactive)

row,SMILES,inhibition
1,Cn1c(=O)c2c(nc(NCCc3ccccc3)n2Cc2ccccc2)n(C)c1=O,61.2% (inactive)
2,CC1=NOC(=O)/C1=C\c1ccccc1,-18.4% (inactive)
3,O=C(CCCN1C(=O)/C(=C\c2ccccc2)SC1=S)Nc1ccccc1O,27% (inactive)
4,S=c1[nH]nc(-c2cc(-c3ccccc3)n[nH]2)n1/N=C/c1c2ccccc2cc2ccccc12,74% (active)
5,CCC1S/C(=N/N=C/c2ccco2)NC1=O (stereo unspecified),40.4% (inactive)
6,OCCCNc1nccc(-c2cc(Nc3cccc(Cl)c3)ncn2)n1,103% (active)
7,Nc1ccc(Oc2ccc(Cl)cc2)cc1,33.6% (inactive)
8,CSCC[C@H](NC(=O)OC(C)(C)C)C(=O)N/N=C/c1cc2ccc(C)cc2nc1Cl,73.9% (active)
9,O=C(Nc1cccc2c1N(C(=O)c1ccco1)CCC2)c1ccco1,-8% (inactive)
10,Cc1ccc(NC(=O)/C(=C/c2ccc([N+](=O)[O-])cc2)NC(=O)c2ccccc2)cc1,104% (active)
11,Cc1ccc(NC(=O)Nc2ccc3oc(C)nc3c2)cc1,-9.69% (inactive)
12,CCN1CCN(c2cc3nc(C)n(Cc4ccccc4)c(=O)c3cc2NC(=O)c2ccccc2F)CC1,95.7% (active)
13,O=C(CSc1ccccc1)Nc1nnc(/C=C/c2ccccc2)s1,88.6% (active)
14,COc1ccccc1C1CCN(C(=S)Nc2ccc(Br)cc2)CC1,26.5% (inactive)
15,O=c1oc(-c2ccccc2NS(=O)(=O)c2ccc(Cl)cc2)nc2ccccc12,21% (inactive)
16,CC(=O)NCC(O)c1ccc([N+](=O)[O-])cc1 (stereo unspecified),5.99% (inactive)
17,O=S(=O)(Cc1noc(-c2ccc(OC(F)(F)F)cc2)n1)c1ccc(F)cc1,-5.94% (inactive)
18,CCN(CC)c1ccc(NC(=O)C2CCC(CNc3c(N4CCCC4)c(=O)c3=O)CC2)c(C)c1 (stereo unspecified),-9.36% (inactive)
19,NC(=O)COc1ccc(C23CC4CC(CC(C4)C2)C3)cc1,103% (active)

# Reference: PubChem BioAssay AID2732 (Emory University Molecular Libraries Screening Center, 2010)
